Reference: PubChem BioAssay
Some of the results follow. Values without a mark were called inactive. The source made the active and inactive calls.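 Rule for the calls, unless noted: active = mean inhibition above about 50% in the one-dose retest (limit read from the data); inactive = the rest.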

How the values were obtained:
[1] = molecular target: Sentrin-specific protease 8 (Homo sapiens) (UniProt Q96LD8); experiment: human SENP8 peptidase blockers, hit retest – biochemical, luminescence, single concentration, confirmation (AID 488912;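 active = mean inhibition across replicates above about 50%, limit read from the data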); settings: Recombinant SENP8, Z-RLRGG-aminoluciferin luminescence, 60 min; at 12.5 µM; stronger effect = higher value
Sentrin-specific protease 8 (Homo sapiens), sequence (Q96LD8 whole entry, looked up, the tested form may be a part): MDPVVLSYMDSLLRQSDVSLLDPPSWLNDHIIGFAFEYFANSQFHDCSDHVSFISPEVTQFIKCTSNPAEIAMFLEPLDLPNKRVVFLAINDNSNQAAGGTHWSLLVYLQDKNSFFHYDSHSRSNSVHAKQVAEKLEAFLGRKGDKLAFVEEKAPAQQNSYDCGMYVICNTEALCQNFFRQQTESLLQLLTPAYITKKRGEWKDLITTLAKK

[2] = molecular target: Sentrin-specific protease 6 (Homo sapiens) (UniProt Q9GZR1); experiment: inhibition of human SENP6 catalytic domain – biochemical, luminescence, single concentration, confirmation (AID 488915); settings: recombinant SENP6, Z-RLRGG-aminoluciferin luminescence; at 12.5 µM; stronger effect = higher value
Sentrin-specific protease 6 (Homo sapiens), sequence (Q9GZR1 628-1112 limits assumed): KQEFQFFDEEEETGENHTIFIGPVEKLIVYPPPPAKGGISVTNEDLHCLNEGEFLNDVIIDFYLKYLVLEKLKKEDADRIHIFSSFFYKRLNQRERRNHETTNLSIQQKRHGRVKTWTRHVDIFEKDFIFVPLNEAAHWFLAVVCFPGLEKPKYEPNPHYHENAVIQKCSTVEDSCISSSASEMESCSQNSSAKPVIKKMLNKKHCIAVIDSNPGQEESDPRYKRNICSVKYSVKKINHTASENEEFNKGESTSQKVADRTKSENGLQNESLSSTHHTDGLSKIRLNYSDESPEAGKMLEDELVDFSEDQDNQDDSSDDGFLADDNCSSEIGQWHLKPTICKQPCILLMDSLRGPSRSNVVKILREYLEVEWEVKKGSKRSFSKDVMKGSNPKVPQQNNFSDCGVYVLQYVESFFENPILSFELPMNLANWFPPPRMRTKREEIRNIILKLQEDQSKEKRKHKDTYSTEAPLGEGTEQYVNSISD

[3] = molecular target: Sentrin-specific protease 7 (Homo sapiens) (UniProt Q9BQF6); experiment: human SENP7 peptidase blockers, hit retest – biochemical, luminescence, single concentration, confirmation (AID 488917); settings: recombinant SENP7, Z-RLRGG-aminoluciferin luminescence, 40 min; at 12.5 µM; stronger effect = higher value
Sentrin-specific protease 7 (Homo sapiens), sequence (Q9BQF6 706-1050 limits assumed): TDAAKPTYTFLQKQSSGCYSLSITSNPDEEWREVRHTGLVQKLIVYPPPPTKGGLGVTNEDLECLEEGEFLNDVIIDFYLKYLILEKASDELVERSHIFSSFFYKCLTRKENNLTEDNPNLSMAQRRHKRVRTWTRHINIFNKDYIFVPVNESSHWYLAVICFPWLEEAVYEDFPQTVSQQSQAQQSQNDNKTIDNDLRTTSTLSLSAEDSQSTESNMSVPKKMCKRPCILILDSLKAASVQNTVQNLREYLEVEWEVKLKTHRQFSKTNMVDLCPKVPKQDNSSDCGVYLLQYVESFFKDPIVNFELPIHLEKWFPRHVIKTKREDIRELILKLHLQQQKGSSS

Caspase-3 (Homo sapiens) = Caspase-3 (Homo sapiens) (UniProt P42574); experiment: human caspase-3 activity blockade, out-of-family – biochemical, single concentration, selectivity assay for SENP inhibitor project, confirmation (AID 488918;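 active = mean inhibition above about 50%, limit read from the data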;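 note: plate controls were enzyme with DMSO for no effect and wells without caspase-3 for full effect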); settings: purified caspase-3, Z-DEVD-aminoluciferin luminescence, 60 min; at 12.5 µM; stronger effect = higher value
Caspase-3 (Homo sapiens), sequence (P42574 28-227 limits assumed): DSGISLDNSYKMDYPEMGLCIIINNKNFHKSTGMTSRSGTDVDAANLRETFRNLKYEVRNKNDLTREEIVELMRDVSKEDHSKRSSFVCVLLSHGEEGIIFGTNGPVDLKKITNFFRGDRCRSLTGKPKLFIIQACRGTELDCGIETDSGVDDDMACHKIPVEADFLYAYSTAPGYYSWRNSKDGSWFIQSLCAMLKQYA

[4] = Ultra-Glo luciferase signal interference – biochemical, single concentration, SENP8 reaction pre-completed, artefact control for SENP inhibitor project, confirmation (AID 488919;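 active = mean inhibition above about 50% when retested at one dose, limit read from the data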;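 note: plate controls were DMSO wells with completed reaction for no effect and substrate without enzyme for full effect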); settings: Pre-incubated SENP8/Z-RLRGG-aminoluciferin, luciferase luminescence interference; at 12.5 µM; stronger effect = higher value
[5] = apoptosome-driven caspase-3 activation blockers – biochemical, fluorescence, DEVD-Rh110, 20 µM, confirmation (AID 504614;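 active = mean inhibition of at least 40% at 20 µM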;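 note: plate controls were DMSO wells for no effect and DEVD-CHO caspase inhibitor control wells for full effect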); settings: reconstituted apoptosome, caspase-3 DEVD-Rh110 fluorescence; at 20 µM; stronger effect = higher value
[6] = detection-step artefacts after completed caspase reaction – biochemical, fluorescence, Rh110, 20 µM, artefact control for Apaf-1 inhibitor project, confirmation (AID 504615;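 active = signal rise of 40% or more at 20 µM, treated as a fluorescence artifact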); settings: quenched caspase reaction, at 20 µM, stronger effect = higher value

| Structure (SMILES) | inhibition [1] | inhibition [2] | inhibition [3] | inhibition (Caspase-3 (Homo sapiens)) | inhibition [4] | inhibition [5] [%] | activation (fluorescence interference) [6] [%] |
| --- | --- | --- | --- | --- | --- | --- | --- |
| O=C(Cn1ccc([N+](=O)[O-])n1)NCc1cccs1 | -12.3% | -5.9% | -4.5% | -1.1% | -8.7% |  |  |
| O=c1c2c(nc3n1CCCCC3)sc1c(O)cccc12 | 53.6% (active) | 49.2% | 75.5% (active) | 59.4% (active) | 61.9% (active) |  |  |
| Clc1ccc(Nc2ccc3ccccc3n2)cc1 | 87.7% (active) | 88.2% (active) | 97.8% (active) | 48.8% | 71.2% (active) |  |  |
| O=c1c2c(nc3cc(-c4cccc(Cl)c4)[nH]n13)CCCC2 | -9.4% | 0% | 21.5% | 41.6% | -4.6% |  |  |
| Cc1ccc(O)c(CNc2nc3ccccc3n2C)c1 | -5% | -7.9% | 7.6% | 8.9% | -0.5% |  |  |
| Cc1ccc(C(=O)N/N=C\c2cc(Br)c(Br)o2)cn1 | 3.5% | 12.7% | 8.1% | 12.1% | -0.7% | 4.66 | -11.2 |
| COc1ccccc1NC(=O)c1ccc(N2CC3CC(C2)c2cccc(=O)n2C3)c(NC(=O)c2cccnc2)c1 (stereo not drawn) | 8.2% | 5.2% | 12.1% | 8.9% | 3.7% |  |  |
| Cc1cc(NC(=O)c2ccc(F)cc2)ccc1NC(=O)c1ccco1 | 78.9% (active) | 73.5% (active) | 93% (active) | 88.6% (active) | 14.8% |  |  |
| O=C(c1cnn2ccccc12)N1CCc2ccccc21 | 36.7% | 39.6% | 78.5% (active) | 74% (active) | 61.4% (active) |  |  |
| COc1ccc(C(=O)Nc2ccccc2C(=O)N/N=C/c2ccccc2OC)cc1 | 4% | 43.4% | 52.6% (active) | 83.9% (active) | 15.2% |  |  |
| O=C1/C(=C/c2cccs2)CCc2ccccc21 | 98.3% (active) | 99.1% (active) | 101% (active) | 95.8% (active) | 97.6% (active) |  |  |
| Cc1ccccc1Nc1nc(-c2cccnc2)cs1 | 70.3% (active) | 66.9% (active) | 86.9% (active) | 52.8% (active) | 69.4% (active) |  |  |
| O=C(Nc1ccc(C2CC2(Cl)Cl)cc1)c1cccc([N+](=O)[O-])c1 (stereo not drawn) | 57.6% (active) | 60.1% (active) | 87.5% (active) | 36.1% | 29.5% |  |  |
| Oc1ccc(N=Cc2sc3ccccc3c2Cl)cc1 | -10.7% | -2.2% | 49.3% | 1.9% | 20.8% | 14.4 | 5.12 |
| Cc1[nH][nH]c(=O)c1C(c1ccc(-c2ccc(Cl)cc2)o1)c1c(C)[nH][nH]c1=O | -6.8% | 16% | 2.9% | 7.2% | 1.7% | 18 | -1.73 |
| C/C(=N\NC(=O)CNc1cccc2ccccc12)c1ccc(Br)s1 | -9.7% | -9.8% | -3.4% | -2.4% | -7.4% | 13.9 | 3.87 |
| C/C(=N\NC(=O)c1ccc(C)cc1)C1C(=O)c2ccccc2C1=O | 92.6% (active) | 93.5% (active) | 100% (active) | 92.7% (active) | 94.1% (active) |  |  |
| C1=C(CCNc2ncnc3c2cnn3-c2ccccc2)CCCC1 | 2% | 22% | -1.5% | 39.5% | -4.4% |  |  |
| COc1ccc2occ(C(=O)c3ccc(N=C(C)N(C)C)cc3)c2c1 | 44.8% | 42.5% | 73% (active) | 65.7% (active) | 51.3% (active) |  |  |
| Cc1ccc(S(=O)(=O)Nc2nc3ccccc3nc2N2CCc3ccccc3C2)cc1 | -9.3% | -1.3% | -5.2% | 4.5% | 4.3% |  |  |
| CCSc1nnc(NC(=O)c2ccc(C)cc2)s1 | 33.7% | 23.5% | 51.1% (active) | 27.1% | 2% |  |  |
| COc1ccc(NC(=O)Nc2cccc3cccnc23)cc1 | 86.4% (active) | 85.6% (active) | 97.2% (active) | 70.7% (active) | 78.5% (active) |  |  |
| Nc1ccc(-c2nnc(-c3ccccc3)o2)cc1 | 51.2% (active) | 51.4% (active) | 79.5% (active) | 65.7% (active) | 35.7% |  |  |
| O=C(ON=C1CCN(S(=O)(=O)c2ccccc2)CC1)c1ccc(Cl)cc1 | 12.5% | 15.5% | 3.4% | 17.7% | -1.9% |  |  |
